# Reference: the supplement of paper PMC8728848
# The sample as a whole holds a higher share of the strongest signals than the screen did.
# B1: GH95CBM (Clostridium perfringens) (protein)
# chain: EKVAVETSVYLSELEWKSASTGYGEIQKDASCDGNTITLKGENGEKVSYDKGIGTHAHSEIVYSLEGLDYYDYFETFVGVDQEMAGTVASISFEVYLDNEKVFDSGLMTGDTTQKHVKVPIAGKNTLKLVVKDGGDSIGSDHGSFGDAKLT
# B2: CBM32-4 (Clostridium perfringens), P26831 (protein)
# chain: MGSSHHHHHHSSGLVPRGSHMASVYEPSLVDAYVGDDGAKKAVDGDLKTRVKFLGAPSTGDTIVYDLGQEILVDNLKYVVLDTEVDHVRDGKIQLSLDGETWTDAINIGDGVENGVDDMFSTPLKNGYKHGNQSGGIVPIDSAYVEGDNLNQKARYVRILFTAPYRHRWTVINELMINNGEYIPTVNDPT
# What was measured:
# Test in all cases: glycan array binding signal (z-score within array); higher = stronger binding
# Conditions in all cases: glycan notation: IUPAC condensed, linker removed
# [1] = target: Fuc(a1-2)Gal(b1-4)GlcNAc6S
# Summary of the method: (§1)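 Negative Z-scores can be read as non-binding. The Z-score is calculated within each array and then averaged across arrays of one protein sequence at different concentrations or buffers and across linkers. Arrays, 3228 in all, were curated from the Consortium for Functional Glycomics database and kept only where the protein sequence was available.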
# [2] = target: Fuc(a1-2)Gal(b1-4)[Fuc(a1-3)]GlcNAc
# Summary of the method: as §1
# [3] = target: Fuc(a1-2)Gal6S(b1-4)GlcNAc
# Summary of the method: as §1
# [4] = target: Fuc(a1-2)[Gal(a1-3)]Gal(b1-3)GlcNAc
# Summary of the method: as §1
# [5] = target: Fuc(a1-2)[GalNAc(a1-3)]Gal
# Summary of the method: as §1
# [6] = target: Gal(a1-3)Gal(b1-4)[Fuc(a1-3)]GlcNAc
# Summary of the method: as §1
# [7] = target: Gal(b1-2)Gal
# Summary of the method: as §1
# [8] = target: Gal(b1-3)GalNAc(b1-3)Gal(a1-4)Gal(b1-4)Glc
# Summary of the method: as §1
# [9] = target: Gal(b1-3)[Fuc(a1-4)]GlcNAc(b1-3)Gal(b1-3)[Fuc(a1-4)]GlcNAc
# Summary of the method: as §1
# [10] = target: Gal(b1-4)GalNAc(b1-3)[Fuc(a1-2)]Gal(b1-4)GlcNAc
# Summary of the method: as §1
# [11] = target: Gal(b1-4)GlcNAc(a1-6)Gal(b1-4)GlcNAc
# Summary of the method: as §1
# [12] = target: Gal(b1-4)GlcNAc(b1-3)[Gal(b1-4)GlcNAc(b1-6)]Gal(b1-4)GlcNAc
# Summary of the method: as §1
# [13] = target: Gal(b1-4)GlcNAc(b1-3)[GlcNAc(b1-6)]Gal(b1-4)GlcNAc
# Summary of the method: as §1
# [14] = target: Gal(b1-4)GlcNAc(b1-6)[Gal(b1-3)]GalNAc
# Summary of the method: as §1
# [15] = target: GalNAc(b1-3)Gal
# Summary of the method: as §1
# [16] = target: GalNAc(b1-3)Gal(a1-4)Gal(b1-4)GlcNAc
# Summary of the method: as §1
# [17] = target: GlcA(b1-6)Gal
# Summary of the method: as §1
# [18] = target: GlcNAc(b1-3)Gal(b1-4)Glc
# Summary of the method: as §1
# [19] = target: GlcNAc(b1-4)GlcNAc(b1-4)GlcNAc(b1-4)GlcNAc(b1-4)GlcNAc
# Summary of the method: as §1
# [20] = target: GlcNAc(b1-6)Gal(b1-4)GlcNAc
# Summary of the method: as §1
# [21] = target: Man(a1-2)Man(a1-3)[Man(a1-2)Man(a1-6)]Man(a1-6)[Man(a1-2)Man(a1-2)Man(a1-3)]Man
# Summary of the method: as §1
# [22] = target: Neu5Ac(a2-3)Gal(b1-3)[Fuc(a1-4)]GlcNAc(b1-3)Gal(b1-4)[Fuc(a1-3)]GlcNAc
# Summary of the method: as §1
# [23] = target: Neu5Ac(a2-3)Gal(b1-4)GlcNAc(b1-2)Man(a1-3)[Neu5Ac(a2-6)Gal(b1-4)GlcNAc(b1-2)Man(a1-6)]Man(b1-4)GlcNAc(b1-4)GlcNAc
# Summary of the method: as §1
# [24] = target: Neu5Ac(a2-3)GalNAc(b1-4)GlcNAc
# Summary of the method: as §1
# [25] = target: Neu5Ac(a2-6)Gal
# Summary of the method: as §1
# [26] = target: Neu5Ac(a2-6)Gal(b1-4)GlcNAc6S
# Summary of the method: as §1
# [27] = target: Neu5Ac(a2-8)Neu5Ac(a2-8)Neu5Ac(a2-3)Gal(b1-4)Glc
# Summary of the method: as §1
# [28] = target: Neu5Ac9Ac(a2-6)Gal(b1-4)GlcNAc
# Summary of the method: as §1
# [29] = target: Neu5Gc(a2-3)Gal(b1-4)GlcNAc
# Summary of the method: as §1
# [30] = target: Fuc(a1-2)Gal(b1-4)[Fuc(a1-3)]GlcNAc(b1-3)Gal(b1-4)[Fuc(a1-3)]GlcNAc(b1-3)Gal(b1-4)[Fuc(a1-3)]GlcNAc
# Summary of the method: as §1
# [31] = target: Fuc(a1-2)Gal6S(b1-4)Glc6S
# Summary of the method: as §1
# [32] = target: Fuc(a1-2)[Gal(a1-3)]Gal
# Summary of the method: as §1
# [33] = target: Fuc(a1-2)[GalNAc(a1-3)]Gal(b1-4)GlcNAc
# Summary of the method: as §1
# [34] = target: Gal3S(b1-4)GlcNAc
# Summary of the method: as §1
# [35] = target: Gal3S4S(b1-4)GlcNAc
# Summary of the method: as §1
# [36] = target: Gal3S6S(b1-4)GlcNAc6S
# Summary of the method: as §1
# [37] = target: Gal6S(b1-4)Glc6S
# Summary of the method: as §1
# [38] = target: Gal6S(b1-4)GlcNAc6S
# Summary of the method: as §1
# [39] = target: GlcNAc(b1-2)Gal(b1-3)GalNAc
# Summary of the method: as §1
# [40] = target: Man(a1-2)Man(a1-3)Man
# Summary of the method: as §1
# [41] = target: Neu5Ac(a2-3)Gal(b1-4)Glc
# Summary of the method: as §1
# [42] = target: Neu5Ac(a2-6)Gal(b1-4)GlcNAc(b1-2)Man(a1-6)[Gal(b1-4)GlcNAc(b1-2)Man(a1-3)]Man(b1-4)GlcNAc(b1-4)GlcNAc
# Summary of the method: as §1
# [43] = target: Neu5Ac(a2-6)GalNAc
# Summary of the method: as §1
binder,measurement,setting,value
B1,glycan array binding signal (z-score),[1],-0.334
same,glycan array binding signal (z-score),[2],-0.325
same,glycan array binding signal (z-score),[3],-0.296
same,glycan array binding signal (z-score),[4],-0.321
same,glycan array binding signal (z-score),[5],-0.291
same,glycan array binding signal (z-score),[6],4.88
same,glycan array binding signal (z-score),[7],2.38
same,glycan array binding signal (z-score),[8],4.91
same,glycan array binding signal (z-score),[9],-0.312
same,glycan array binding signal (z-score),[10],4.18
same,glycan array binding signal (z-score),[11],-0.283
same,glycan array binding signal (z-score),[12],-0.311
same,glycan array binding signal (z-score),[13],-0.326
same,glycan array binding signal (z-score),[14],3.34
same,glycan array binding signal (z-score),[15],3.84
same,glycan array binding signal (z-score),[16],6.95
same,glycan array binding signal (z-score),[17],-0.227
same,glycan array binding signal (z-score),[18],-0.347
same,glycan array binding signal (z-score),[19],-0.133
same,glycan array binding signal (z-score),[20],-0.319
same,glycan array binding signal (z-score),[21],1.43
same,glycan array binding signal (z-score),[22],-0.265
same,glycan array binding signal (z-score),[23],-0.357
same,glycan array binding signal (z-score),[24],-0.362
same,glycan array binding signal (z-score),[25],-0.355
same,glycan array binding signal (z-score),[26],-0.298
same,glycan array binding signal (z-score),[27],-0.343
same,glycan array binding signal (z-score),[28],-0.367
same,glycan array binding signal (z-score),[29],-0.34
B2,glycan array binding signal (z-score),[1],-0.104
same,glycan array binding signal (z-score),[30],-0.29
same,glycan array binding signal (z-score),[31],4.3
same,glycan array binding signal (z-score),[32],-0.4
same,glycan array binding signal (z-score),[33],-0.266
same,glycan array binding signal (z-score),[34],-0.195
same,glycan array binding signal (z-score),[35],3.87
same,glycan array binding signal (z-score),[36],5.67
same,glycan array binding signal (z-score),[37],4.96
same,glycan array binding signal (z-score),[38],4.9
same,glycan array binding signal (z-score),[39],-0.264
same,glycan array binding signal (z-score),[40],-0.021
same,glycan array binding signal (z-score),[21],-0.564
same,glycan array binding signal (z-score),[41],-0.183
same,glycan array binding signal (z-score),[42],-0.336
same,glycan array binding signal (z-score),[43],-0.363
